# Experimental data: PubChem BioAssay (Tox21)
# Where “and” joins values, the source holds several entries; their conditions need not be identical. Equal values may be shown once. Values without a mark were called inactive. Inconclusive results are not listed. A call without a number means that no potency is given here. Calls of active or inactive are those of the source. Calls follow the shape of the full dose curve.
# Test system: not listed separately
# Experiment: Nuclear factor erythroid 2-related factor 2/antioxidant responsive element (Nrf2/ARE) small molecule agonists: luciferase reporter gene qHTS assay in human keratinocytes (AID 1919969)
# Details: KeratinoSens HaCaT ARE-luciferase, luminescence, 24 h; series mostly up to 92.4 µM
# Also: nearly all actives have a fitted effect of over 35% in size.
# Potency is read from the fitted curve at half-maximal effect.
SMILES,Potency,"activity, positive = activation"
COc1ccc(C(=O)/C(Br)=C\C(=O)O)cc1,54.5 µM (active),
COc1ccc(-c2cc(=S)ss2)cc1,33.5 µM (active),
O=C(CCCCCCC(=O)Nc1ccccc1)NO,8.41 µM (active),
c1cc(CN2CCCCC2)cc(OCCCNc2nc3ccccc3s2)c1,inactive,
O=c1[nH]c2ccccc2n1CCCN1CCN(C(c2ccccc2)c2ccccc2)CC1,inactive,
Cc1ccc(O)c(C(C)(C)C)c1,inactive,
O=C(OC[C@H]1O[C@@H](OC(=O)c2cc(O)c(O)c(OC(=O)c3cc(O)c(O)c(O)c3)c2)[C@H](OC(=O)c2cc(O)c(O)c(OC(=O)c3cc(O)c(O)c(O)c3)c2)[C@@H](OC(=O)c2cc(O)c(O)c(OC(=O)c3cc(O)c(O)c(O)c3)c2)[C@@H]1OC(=O)c1cc(O)c(O)c(OC(=O)c2cc(O)c(O)c(O)c2)c1)c1cc(O)c(O)c(OC(=O)c2cc(O)c(O)c(O)c2)c1,,-5.14% [at 19 µM]
COc1cc(Nc2c(C#N)cnc3cc(OCCCN4CCN(C)CC4)c(OC)cc23)c(Cl)cc1Cl,inactive,
N[C@@H](C(=O)N[C@@H]1C(=O)N2C(C(=O)O)=C(Cl)CS[C@H]12)c1ccccc1,,-7.33% [at 8.39 µM]
CCCC(=O)O[C@]1(C(=O)CCl)[C@@H](C)C[C@H]2[C@@H]3CCC4=CC(=O)C=C[C@]4(C)[C@@]3(F)C(=O)C[C@@]21C,inactive,
Cc1cccc(O)c1N,30.9 µM (active),
CCN(CC)c1ccc(C(=C2C=CC(=[N+](CC)CC)C=C2)c2cc(S(=O)(=O)O)ccc2S(=O)(=O)[O-])cc1,inactive,
Cc1cc(O)c2c(c1)C(=O)c1cc(O)cc(O)c1C2=O,33.6 µM (active),
O=C1Cc2cc(CCN3CCN(c4nsc5ccccc45)CC3)c(Cl)cc2N1,inactive,
COc1ccccc1OCCNCC(O)COc1cccc2[nH]c3ccccc3c12 (stereo not given),inactive,
O=c1cc(-c2ccc(O)cc2)oc2cc(O)cc(O)c12,8.75 µM (active) and 9.69 µM (active),
CCCCCCCC/C=C/CCCCCCCC1=NCCN1CCO,inactive,
CC1=NN(c2cc(Cl)c(S(=O)(=O)O)cc2Cl)C(=O)C1N=Nc1ccc(S(=O)(=O)O)cc1 (stereo not given),inactive,
CN(C)CC/C=C1\c2ccccc2Sc2ccc(Cl)cc21,inactive,
C(=C(c1ccccc1)c1ccccc1)c1ccccc1,27.3 µM (active),

SMILES,Potency,"activity, positive = activation"
NC(=O)C1(N2CCCCC2)CCN(CCCN2c3ccccc3CCc3ccc(Cl)cc32)CC1,inactive,
O=C1c2ccccc2C(=O)c2c(O)c(O)cc(O)c21,inactive,
CCCCCCCCNC(C)C(O)c1ccc(SC(C)C)cc1 (stereo not given),inactive,
CN1CCCC(CC2c3ccccc3Sc3ccccc32)C1 (stereo not given),inactive,
CCOc1ccc2nc3cc(N)ccc3c(N)c2c1,29.8 µM (active),
CC1=NN(c2ccc(S(=O)(=O)O)cc2)C(=O)C1N=Nc1ccccc1 (stereo not given),inactive,
Nc1ccc(N)c2c1C(=O)c1ccccc1C2=O,inactive,
CNCC[C@@H](Oc1ccccc1C)c1ccccc1,inactive,
COc1cc([N+](=O)[O-])ccc1N,inactive,
Cc1c(C(=O)NN2CCCCC2)nn(-c2ccc(Cl)cc2Cl)c1-c1ccc(Cl)cc1,inactive,
CSc1ccc(/C=C2/C(C)=C(CC(=O)O)c3cc(F)ccc32)cc1,inactive,
CC(C)C(OC(=O)c1ccccc1)C(C)(C)COC(=O)c1ccccc1 (stereo not given),30.6 µM (active),
CN(C)C(=O)NC1(c2ccccc2)CCN(CCC[C@]2(c3ccc(Cl)c(Cl)c3)CCCN(C(=O)c3ccccc3)C2)CC1,,6.8% [at 19 µM]
Clc1ccc(Cn2c(CN3CCCC3)nc3ccccc32)cc1,33.5 µM (active),
O=C1CCCCCN1SSN1CCCCCC1=O,24.3 µM (active),
CC(COc1ccc(C(C)(C)C)cc1)OS(=O)OCCCl (stereo not given),inactive,
c1ccc(-c2ccc(C(c3ccccc3)n3ccnc3)cc2)cc1 (stereo not given),29.8 µM (active),
Cc1onc(-c2c(Cl)cccc2Cl)c1C(=O)N[C@@H]1C(=O)N2[C@@H]1SC(C)(C)[C@@H]2C(=O)O,inactive,
Cc1ccc(N/N=c2\c(=O)cc/c(=N\Nc3ccc(S(=O)(=O)O)cc3)c2=O)c(C)c1,inactive,
CCCCC(CC)CN1CN(CC(CC)CCCC)CC(C)(N)C1 (stereo not given),inactive,

# Target: Gonadotropin-releasing hormone receptor (Homo sapiens) (UniProt P30968)
# Sequence (P30968 whole entry, looked up): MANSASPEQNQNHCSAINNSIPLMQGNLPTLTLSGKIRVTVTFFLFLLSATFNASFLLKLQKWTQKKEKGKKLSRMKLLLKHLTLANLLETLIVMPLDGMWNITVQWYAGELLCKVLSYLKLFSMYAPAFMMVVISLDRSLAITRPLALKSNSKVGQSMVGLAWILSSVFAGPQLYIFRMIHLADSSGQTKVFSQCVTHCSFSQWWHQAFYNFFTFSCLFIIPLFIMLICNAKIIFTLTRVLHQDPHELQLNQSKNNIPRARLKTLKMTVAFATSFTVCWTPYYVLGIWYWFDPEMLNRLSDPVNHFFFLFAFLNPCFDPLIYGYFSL
# Experiment: Human gonadotropin-releasing hormone receptor (GnRHR) small molecule agonists, calcium flux assay in GnRHR-HEK293 cells (AID 1920063)
# Details: calcium flux fluorescence, agonist mode; series mostly up to 57.6 µM
# Procedure, shortened: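 Calcium-dye fluorescence, Ex/Em=480/540, recorded every 1 sec over 3 min after compound addition to GnRHR-HEK293 cells. Cells had been seeded 18 hours earlier and dye-loaded for 1 hour at 37 C. Fifteen concentrations, triplicates.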
SMILES,Potency,activity change
COc1ccc(C(=O)/C(Br)=C\C(=O)O)cc1,inactive,
COc1ccc(-c2cc(=S)ss2)cc1,inactive,
O=C(CCCCCCC(=O)Nc1ccccc1)NO,inactive,
c1cc(CN2CCCCC2)cc(OCCCNc2nc3ccccc3s2)c1,inactive,
O=c1[nH]c2ccccc2n1CCCN1CCN(C(c2ccccc2)c2ccccc2)CC1,inactive,
Cc1ccc(O)c(C(C)(C)C)c1,inactive,
O=C(OC[C@H]1O[C@@H](OC(=O)c2cc(O)c(O)c(OC(=O)c3cc(O)c(O)c(O)c3)c2)[C@H](OC(=O)c2cc(O)c(O)c(OC(=O)c3cc(O)c(O)c(O)c3)c2)[C@@H](OC(=O)c2cc(O)c(O)c(OC(=O)c3cc(O)c(O)c(O)c3)c2)[C@@H]1OC(=O)c1cc(O)c(O)c(OC(=O)c2cc(O)c(O)c(O)c2)c1)c1cc(O)c(O)c(OC(=O)c2cc(O)c(O)c(O)c2)c1,,"-0.655% [at 11.8 µM, hits give high values]"
COc1cc(Nc2c(C#N)cnc3cc(OCCCN4CCN(C)CC4)c(OC)cc23)c(Cl)cc1Cl,inactive,
N[C@@H](C(=O)N[C@@H]1C(=O)N2C(C(=O)O)=C(Cl)CS[C@H]12)c1ccccc1,,"-0.646% [at 5.22 µM, hits give high values]"
CCCC(=O)O[C@]1(C(=O)CCl)[C@@H](C)C[C@H]2[C@@H]3CCC4=CC(=O)C=C[C@]4(C)[C@@]3(F)C(=O)C[C@@]21C,inactive,
Cc1cccc(O)c1N,inactive,
CCN(CC)c1ccc(C(=C2C=CC(=[N+](CC)CC)C=C2)c2cc(S(=O)(=O)O)ccc2S(=O)(=O)[O-])cc1,inactive,
Cc1cc(O)c2c(c1)C(=O)c1cc(O)cc(O)c1C2=O,inactive,
O=C1Cc2cc(CCN3CCN(c4nsc5ccccc45)CC3)c(Cl)cc2N1,inactive,
COc1ccccc1OCCNCC(O)COc1cccc2[nH]c3ccccc3c12 (stereo not given),inactive,
O=c1cc(-c2ccc(O)cc2)oc2cc(O)cc(O)c12,inactive,
CCCCCCCC/C=C/CCCCCCCC1=NCCN1CCO,inactive,
CC1=NN(c2cc(Cl)c(S(=O)(=O)O)cc2Cl)C(=O)C1N=Nc1ccc(S(=O)(=O)O)cc1 (stereo not given),inactive,
CN(C)CC/C=C1\c2ccccc2Sc2ccc(Cl)cc21,inactive,
C(=C(c1ccccc1)c1ccccc1)c1ccccc1,inactive,

SMILES,Potency,activity change
NC(=O)C1(N2CCCCC2)CCN(CCCN2c3ccccc3CCc3ccc(Cl)cc32)CC1,inactive,
O=C1c2ccccc2C(=O)c2c(O)c(O)cc(O)c21,inactive,
CCCCCCCCNC(C)C(O)c1ccc(SC(C)C)cc1 (stereo not given),16.9 µM (active),
CN1CCCC(CC2c3ccccc3Sc3ccccc32)C1 (stereo not given),inactive,
CCOc1ccc2nc3cc(N)ccc3c(N)c2c1,inactive,
CC1=NN(c2ccc(S(=O)(=O)O)cc2)C(=O)C1N=Nc1ccccc1 (stereo not given),inactive,
Nc1ccc(N)c2c1C(=O)c1ccccc1C2=O,inactive,
CNCC[C@@H](Oc1ccccc1C)c1ccccc1,inactive,
COc1cc([N+](=O)[O-])ccc1N,inactive,
Cc1c(C(=O)NN2CCCCC2)nn(-c2ccc(Cl)cc2Cl)c1-c1ccc(Cl)cc1,inactive,
CSc1ccc(/C=C2/C(C)=C(CC(=O)O)c3cc(F)ccc32)cc1,inactive,
CC(C)C(OC(=O)c1ccccc1)C(C)(C)COC(=O)c1ccccc1 (stereo not given),inactive,
CN(C)C(=O)NC1(c2ccccc2)CCN(CCC[C@]2(c3ccc(Cl)c(Cl)c3)CCCN(C(=O)c3ccccc3)C2)CC1,,"-0.446% [at 11.8 µM, hits give high values]"
Clc1ccc(Cn2c(CN3CCCC3)nc3ccccc32)cc1,inactive,
O=C1CCCCCN1SSN1CCCCCC1=O,inactive,
CC(COc1ccc(C(C)(C)C)cc1)OS(=O)OCCCl (stereo not given),inactive,
c1ccc(-c2ccc(C(c3ccccc3)n3ccnc3)cc2)cc1 (stereo not given),inactive,
Cc1onc(-c2c(Cl)cccc2Cl)c1C(=O)N[C@@H]1C(=O)N2[C@@H]1SC(C)(C)[C@@H]2C(=O)O,inactive,
Cc1ccc(N/N=c2\c(=O)cc/c(=N\Nc3ccc(S(=O)(=O)O)cc3)c2=O)c(C)c1,inactive,
CCCCC(CC)CN1CN(CC(CC)CCCC)CC(C)(N)C1 (stereo not given),inactive,
